In the library only some 1.7% were active in any assay of this set; here they are far more common.
HEK293 tox = cytotoxic in the GLP-1 receptor inverse agonist counter-screen; AID 624418; Potency, µM (highest dose often 38.3 µM), hits mostly inhibitors; HEK293 cAMP-luciferase reporter cells, luminescence, 24 h; actives 0.13% (n = 410,000);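 further: loss of luciferase light is scored as toxicity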
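Luminescence readout: signal drop marks cytotoxicity. Plated cells grew 12 h at 37 °C, 5% CO2, received 23 nL compound for 24 h, then got luciferase reagent, read after 12 min at RT.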
PTHR1 agonist = agonists of human PTHR1 parathyroid hormone receptor | Q03431 | HEK293 GP2 PTHR1 cells, GloSensor cAMP luminescence, 1 h | Potency, µM (titrated, usually from 115 µM), hits mostly activators | actives 0.075% (n = 410,000); further: nearly all actives have a fitted effect of over 55% in size
Target sequence (Q03431 whole entry, looked up): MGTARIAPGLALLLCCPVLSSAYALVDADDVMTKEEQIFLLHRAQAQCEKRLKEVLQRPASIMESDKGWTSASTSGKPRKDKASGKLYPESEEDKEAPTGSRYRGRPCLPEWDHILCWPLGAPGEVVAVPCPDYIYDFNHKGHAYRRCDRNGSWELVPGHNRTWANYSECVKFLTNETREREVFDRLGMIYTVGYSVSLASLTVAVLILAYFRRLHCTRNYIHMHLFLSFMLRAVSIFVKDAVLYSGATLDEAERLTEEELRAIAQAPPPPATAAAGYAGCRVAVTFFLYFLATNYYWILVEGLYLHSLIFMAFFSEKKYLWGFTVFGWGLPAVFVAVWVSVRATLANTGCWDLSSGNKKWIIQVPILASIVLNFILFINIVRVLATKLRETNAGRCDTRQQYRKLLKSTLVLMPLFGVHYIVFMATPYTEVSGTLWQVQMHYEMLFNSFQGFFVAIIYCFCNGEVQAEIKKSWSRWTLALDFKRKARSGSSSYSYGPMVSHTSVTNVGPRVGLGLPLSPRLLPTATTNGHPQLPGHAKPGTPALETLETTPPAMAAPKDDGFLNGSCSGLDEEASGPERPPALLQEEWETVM
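HEK-293-derived GP2 cells expressing PTHR1 and a GloSensor cAMP reporter, 3,000/well, plated overnight, given luciferin plus IBMX (each 0.5 mM as added) for 1 h at 37 °C, then compound for 1 h at 37 °C. Luminescence was read after 15 min at room temperature.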
GLP1R inv ag = acts as inverse agonist at human GLP-1 receptor; P43220; HEK293 GLP-1R CRE-luciferase, luminescence, 24 h; GLP-1R form is constitutively active; Potency, µM (titrated, usually from 38.3 µM), usual class: inhibitors; actives 1.6% (n = 410,000); AID 624417; further: nearly all actives have a fitted effect of over 55% in size
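Assay principle: reduced luminescence from a cAMP-responsive reporter in HEK293 cells co-expressing a constitutively active GLP-1R. Conditions: 24 hr compound incubation, 37 deg C, 5% CO2.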
RGS4 inh = human RGS4 inhibition; Transcreener GDP fluorescence polarization, RGS4-accelerated GTP hydrolysis; Potency, µM (series often up to 114 µM), actives largely listed as inhibitors; actives 0.039% (n = 390,000); AID 504845; further: nearly all actives have a fitted effect of over 75% in size
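MLSMR compounds (23 nl, pin-transferred) preincubated 10 min at room temperature with a 500nM (2x) first reagent, then RGS4 at 900nM (2x) plus Transcreener GDP mix added; fluorescence polarization (620/688 nm) read before and after 90 min at 30 °C.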
GLP1R ag = GLP-1 receptor (human) agonism. P43220. HEK293 GLP-1R CRE-luciferase, luminescence, 4-6 h; cells express a hypersensitive GLP-1R form. Potency, µM (doses to about 45.6 µM), hits mostly activators. actives 0.007% (n = 380,000). AID 624172
Hits are given with their value. The call rests on the fitted dose curve; in most records, active means well fitted curve in the direction sought with a large enough effect; inconclusive means small, poorly fitted or top-dose-only effect, or another doubt; inactive means no such curve, though single readings can be large; an effect the other way counts as inactive or inconclusive.

How did c1ccc2c(c1)nc(N1CCCCCC1)c1nncn12 do in these assays?
HEK293 tox: inactive; PTHR1 agonist: inactive; GLP1R inv ag: inactive; GLP1R ag: inactive

Results for O=C(CCl)N(Cc1cc(=O)[nH]c2ccccc12)c1ccccc1 ?
HEK293 tox: inconclusive; PTHR1 agonist: inactive; GLP1R inv ag: 2.82µM; RGS4 inh: inactive; GLP1R ag: inactive

What do the screens show for `CC1CCCC(C)N1CCCNC(=O)c1cc2c(s1)-c1ccccc1OC2` (stereo not given)?
HEK293 tox: inactive; PTHR1 agonist: inactive; GLP1R inv ag: 2µM; RGS4 inh: inactive; GLP1R ag: inactive

Results for O=c1n(-c2ccc(Br)cc2)cnn1-c1ncccc1[N+](=O)[O-] ?
HEK293 tox: inactive; PTHR1 agonist: inactive; GLP1R inv ag: inactive; RGS4 inh: inactive; GLP1R ag: inactive

How did CC(C)/C=C1\CC/C(=C\c2ccc(N(C)C)cc2)C1=O do in these assays?
HEK293 tox: inactive; PTHR1 agonist: inactive; GLP1R inv ag: inactive; RGS4 inh: inactive; GLP1R ag: inactive

How did Cc1ccc2c(c1)-c1nc(-c3ccc(Cl)cc3)cc(-c3coc4ccccc4c3=O)c1CO2 do in these assays?
HEK293 tox: inactive; PTHR1 agonist: inactive; GLP1R inv ag: inactive; RGS4 inh: inactive; GLP1R ag: inactive

What do the screens show for `CC(=O)c1cccc(S(=O)(=O)NCCCN2CCOCC2)c1`?
HEK293 tox: inactive; PTHR1 agonist: inactive; GLP1R inv ag: inactive; RGS4 inh: inactive; GLP1R ag: inactive

Results for CC(=O)Nc1ccc(SC[C@H](C)CN2CC[C@H](C(C)(C)C)CCC2=O)cc1 ?
HEK293 tox: inactive; PTHR1 agonist: inactive; GLP1R inv ag: 10µM; RGS4 inh: inactive; GLP1R ag: inactive

Results for COc1ccc(OC)c(CC(=O)NC(c2ccccc2)c2ccccc2)c1 ?
HEK293 tox: inactive; PTHR1 agonist: inactive; GLP1R inv ag: inactive; RGS4 inh: inactive; GLP1R ag: inactive

How did CCn1ccnc1CN(C)Cc1cn(-c2cccc(C)c2)nc1-c1cccc(F)c1 do in these assays?
HEK293 tox: inconclusive; PTHR1 agonist: inconclusive; GLP1R inv ag: 12.6µM; RGS4 inh: inactive; GLP1R ag: inactive

How did CCOC(=O)C1(CCCc2ccccc2)CCN(C(=O)CSC)CC1 do in these assays?
HEK293 tox: inactive; PTHR1 agonist: inactive; GLP1R inv ag: inconclusive; RGS4 inh: inactive; GLP1R ag: inactive

How did CCNc1ccc(Br)cc(C(=O)/C=C/c2ccc(Cl)cc2)c1=O do in these assays?
HEK293 tox: inactive; PTHR1 agonist: inactive; GLP1R inv ag: 2.8µM; RGS4 inh: inconclusive; GLP1R ag: inactive

Results for CCC1CCCCN1C(=O)COc1ccc(N(C)S(=O)(=O)c2ccc(C)cc2)cc1 (stereo not given) ?
HEK293 tox: inactive; PTHR1 agonist: inactive; GLP1R inv ag: 3.2µM; RGS4 inh: inconclusive; GLP1R ag: inactive

Results for CCCc1cc(=O)[nH]c(SCc2nc(-c3ccccc3)no2)n1 ?
HEK293 tox: inactive; PTHR1 agonist: inactive; GLP1R inv ag: inactive; RGS4 inh: inactive

How did COc1ccc(CCNC(=O)c2cc(-c3ccccc3)nc3ccccc23)cc1OC do in these assays?
HEK293 tox: inactive; PTHR1 agonist: inactive; GLP1R inv ag: inactive; RGS4 inh: inactive; GLP1R ag: inactive

How did CN(C)CCCN(C(=O)c1ccc2ccccc2c1)c1nc2cc3c(cc2s1)OCO3 do in these assays?
HEK293 tox: inconclusive; PTHR1 agonist: inactive; GLP1R inv ag: inconclusive; RGS4 inh: inactive; GLP1R ag: inactive

How did Cc1cc(C)c(S(=O)(=O)NCC(c2cccs2)S(=O)(=O)c2ccccc2)c(C)c1 (stereo not given) do in these assays?
HEK293 tox: inactive; PTHR1 agonist: inactive; GLP1R inv ag: inactive; RGS4 inh: inactive

Results for COc1ccc(CCNC(=S)N2CCN(S(=O)(=O)c3ccc(C)cc3)CC2)cc1 ?
HEK293 tox: inactive; PTHR1 agonist: inactive; GLP1R inv ag: inconclusive; RGS4 inh: inactive; GLP1R ag: inactive

Assay outcomes deposited in PubChem by National Center for Advancing Translational Sciences (NCATS).
